# Measured values taken from PubChem BioAssay AID1508611 (The Scripps Research Institute Molecular Screening Center, 2020).
# Screen size: about 6,700 compounds; about 20 (0.3%) were called active. Many of the other results were omitted from the sample, so actives are more common in it than they were. A number with no mark means an inactive call.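 Rule for the calls: active = mean percent activation in the counterscreen above 29.09%; inactive = the rest.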
# Molecular target: Glucose-dependent insulinotropic receptor (Homo sapiens) (UniProt Q8TDV5)
# Test: GPR119 activators in beta-arrestin cells, counter-screen for GPR151 activator project, cell-based, PathHunter beta-arrestin, luminescence, triplicate (AID 1508611);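 note: counterscreen on off-target GPR119 to flag nonselective hits from the GPR151 activator screen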
# Details: 90 min, at 11.2 µM, active compounds read high, 0 = compound-well median, 100 = enzyme-acceptor control
# Glucose-dependent insulinotropic receptor (Homo sapiens), sequence (Q8TDV5 whole entry, looked up): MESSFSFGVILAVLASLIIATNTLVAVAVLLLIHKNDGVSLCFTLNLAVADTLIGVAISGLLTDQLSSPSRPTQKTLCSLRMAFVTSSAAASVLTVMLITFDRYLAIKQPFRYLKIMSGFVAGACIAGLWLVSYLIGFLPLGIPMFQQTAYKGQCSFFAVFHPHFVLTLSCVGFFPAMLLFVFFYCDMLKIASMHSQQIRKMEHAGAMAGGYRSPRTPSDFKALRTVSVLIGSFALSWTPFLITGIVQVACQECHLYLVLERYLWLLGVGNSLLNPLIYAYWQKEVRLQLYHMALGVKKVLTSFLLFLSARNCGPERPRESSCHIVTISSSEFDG
row,Structure (SMILES),activation
1,COc1ccc(C2(C)NC(=O)N(CC(=O)Nc3ccc4ccccc4c3)C2=O)cc1 (stereo not given),5.1%
2,NC(=S)N/N=C/c1ccc([N+](=O)[O-])cc1,6.78%
3,CC12CCC(C(=O)Nc3ncc(Cl)cc3Cl)(CC1=O)C2(C)C (stereo not given),-5.44%
4,COc1ccc(-c2noc(N3CCC(C(=O)NCCCN4CCN(C)CC4)CC3)n2)cc1,3.82%
5,Cc1cc(N2CCOCC2)ccc1C=C1C(=O)c2ccccc2C1=O,1.45%
6,O=C(COc1ccc(S(=O)(=O)NCCc2ccccc2)cc1)NC1CC1,-10.3%
7,O=C(NCCOc1ccccc1)c1cnc(N2CCN(c3ccccn3)CC2)s1,1.31%
8,COc1cccc(/C=C(\C#N)c2nc3ccc(C)cc3[nH]2)c1OC,17.6%
9,CCCCOC(=O)C1=C(C)NC2=C(C(=O)CCC2)C1c1cccc([N+](=O)[O-])c1 (stereo not given),-13.7%
10,O=C1CCC(CCNCCOc2ccccc2)N1CCc1ccccc1 (stereo not given),12.1%
11,C#CCOc1ccc(Br)cc1/C=C1\NC(=S)N(C)C1=O,-3.86%
12,Cc1ccc(S(=O)(=O)Cn2nnnc2CN2CCN(c3ccccc3F)CC2)cc1,8.39%
13,Clc1ccccc1C1C=C(c2ccc(I)cc2)Nc2nnnn21 (stereo not given),-6.17%
14,C=CCN1C(=O)CC(C(=O)OC)C12CCN(C1CCN(C(=O)OCC)CC1)CC2 (stereo not given),-5.11%
15,O=C(Cc1cccs1)NCCC1=CCCCC1,0.59%
16,O=C(O)/C=C/c1ccccc1Cl,-5.81%
17,NC(=O)C1CCN(C(=O)c2ccc(-c3ccccc3)cc2)CC1,-13.1%
18,Cc1cnc(Nc2ccc(N3CCOCC3)cc2)nc1NCc1cccc(C(F)(F)F)c1,15.3%
19,C=CCSC1=C(C#N)C(c2ccc(Cl)cc2Cl)CC(=O)N1 (stereo not given),-2.2%
20,Cc1ccccc1CC1(CO)CCCN(Cc2ccncc2)C1 (stereo not given),-3.82%
21,COc1cc(Nc2ccnc(Nc3ccc(N4CCOCC4)cc3)n2)cc(OC)c1OC,31.6% (active)
22,CC(C(=O)NCCN1CCOCC1)n1c2ccccc2c2cn[nH]c(=O)c21 (stereo not given),5.53%
23,COc1cc(C(C)=Nc2c(C)n(C)n(-c3ccccc3)c2=O)cc(O)c1OC,3.69%

row,Structure (SMILES),activation
1,CN(C)c1cccc(Nc2cc(C(=O)Nc3ccc(N4CCOCC4)cc3)ccn2)c1,-10.4%
2,COc1ccc(C(=O)Cc2cc3ccccc3oc2=O)c(OC)c1,-8.7%
3,COc1cccc(/C=C2/C(=O)NC(=O)N(c3ccccc3F)C2=O)c1,15.2%
4,O=C(C(Cc1ccccc1)N1C(=O)C2C3c4ccccc4C(c4ccccc43)C2C1=O)N1CCOCC1 (stereo not given),7.72%
5,O=C(COc1ccc(Br)cc1CO)NCC(F)(F)F,5.45%
6,COCCNC(=O)CSc1nccn1Cc1ccco1,5.14%
7,COC(=O)[C@@H]1CC[C@H](C)[C@@H](c2ccc(C)cc2)N1C(=O)c1ccc(/C=N/O[C@H](C)c2cn([C@@H]3COC[C@H]3O)nn2)cc1,-5.11%
8,CC(C)CCSc1nc2c(c(=O)n1Cc1ccco1)C1(CCCCC1)Cc1ccccc1-2,-4.2%
9,CCOC(=O)c1sc(NC(=O)CSc2ncccn2)c(C#N)c1C,2.97%
10,CC(=O)c1cccc(-c2nc(Nc3ccc(Oc4ccccc4)cc3)c3ncn(-c4ccsc4)c3n2)c1,1.29%
11,Cc1ccc(NC(=O)c2cccc(N(C)C)c2)cc1NC(=O)c1ccc(O)cc1,-0.12%
12,Cc1ccc(-c2nnc(N3CCOCC3)c3ccccc23)cc1S(=O)(=O)N1CCN(C)CC1,-11.5%
13,COc1ccc(C2=NN(C(=O)c3cc(OC)c(OC)c(OC)c3)C(c3ccc(Cl)cc3)C2)cc1OC (stereo not given),10.6%
14,O=C(CSc1ccc(F)cc1)Nc1cccc2ccccc12,-0.98%
15,CCCOC(=O)C1=C(C)NC(=O)NC1c1ccc(Br)cc1 (stereo not given),-8.21%
16,O=C(Nc1cccc(N2CCC(NCc3ccon3)CC2)c1)c1cccnc1,18.2%
17,COc1ccc(OC)c(/C=N/n2nnnc2N)c1,-3.22%
18,CCOc1ccc(/C=C2N=C(/C=C/c3cccc(Cl)c3Cl)OC\2=O)cc1,0.65%
19,Cc1nc2cc(C(=O)NCc3ccc4c(c3)OCO4)ccc2n1-c1ccc(OCc2ccccc2)cc1,-11.3%
20,C=C(C)CSc1nc2sc3c(c2c(=O)n1-c1ccc(OC)cc1)CC(C)(C)OC3,13.8%
21,CCOc1cc2c(cc1OCC)C(c1ccc3ccccc3c1)NCC2 (stereo not given),-1.89%
22,Cc1cccc(-n2nc3c(c2NC(=O)CCC2CCCCC2)CS(=O)(=O)C3)c1C,7.21%
23,CCC(C)Nc1nc2c(c(=O)[nH]c(=O)n2C)n1CC(O)COC(C)C (stereo not given),-3.29%

row,Structure (SMILES),activation
1,O=C(CCn1cnc2c(cnn2-c2ccc(F)cc2)c1=O)NCCC1=CCCCC1,1.14%
2,O=C(CC1C(=O)NCCN1Cc1ccc2ccccc2c1)NCCCn1cccn1 (stereo not given),1.24%
3,CN(CC(=O)Nc1cccc2c1CCCC2)S(=O)(=O)c1ccc(Cl)cc1,-16%
4,CC(C)C(=O)NC(C)c1nnc2n1CCN(Cc1ccc3cccnc3c1)CC2 (stereo not given),6.65%
5,Oc1ccc(Cn2cc[nH]c2=S)cc1,-8.52%
6,O=C(c1ccccc1)N1CCCCC(Sc2ncnc3sc4c(c23)CCCC4)C1=O (stereo not given),0.65%
7,COc1ccc2c(c1)C=C(CN1CCN(CC3CCCCC3)C(CCO)C1)CO2 (stereo not given),10.3%
8,COCC(=O)Nc1c(I)c(C(=O)NCC(O)CO)c(I)c(C(=O)N(C)CC(O)CO)c1I (stereo not given),-9.51%
9,CCc1ccc(S(=O)(=O)NCCOc2cc(N3CCOCC3)ncn2)cc1,0.5%
10,COc1cc(OC)cc(C(=O)Nc2ccc3c4c(cccc24)CC3)c1,9.11%
11,C=CCn1c(=O)c2ccc(C(=O)NCc3ccc4c(c3)OCO4)cc2n(CC(N)=O)c1=O,5.23%
12,c1ccc(-c2ccc(OCCCNCCN3CCOCC3)cc2)cc1,-6.67%
13,Cc1nc2nc(SCc3ccc([N+](=O)[O-])cc3)nn2c(C)c1Cc1c(F)cccc1Cl,15.8%
14,Cc1[nH][nH]c(=O)c1C(c1ccc(-c2ccc(F)cc2[N+](=O)[O-])o1)c1c(C)[nH][nH]c1=O,9%
15,Cc1cc(CN(C)Cc2ccc(OCC(O)CN(C)Cc3ccccc3)cc2)n[nH]1 (stereo not given),-0.59%
16,CC(C)n1c(Nc2ccc3ncccc3c2)nc2c(NC3CC3)ncnc21,3.65%
17,O=C(CC12CC3CC(CC(C3)C1)C2)Nc1ccc2oc(=O)ccc2c1,-8.76%
18,COc1nc(Nc2ccccc2)nc(-c2c(C)noc2C)n1,-7.06%
19,C=CCN(c1ccc(C(=O)Nc2ccc(OCc3ccccc3)cc2)cc1)S(C)(=O)=O,-10.1%
20,COc1ccc(Nc2nc(-c3ccc(F)cc3)cs2)c(OC)c1,5.77%
21,CC(C)c1ccc(Nc2nccn3c(-c4cccc(CO)c4)cnc23)cc1,15.7%
22,CC(C)(C)C1(O)CCN2C[C@H]3c4ccccc4CCc4cccc(c43)[C@@H]2C1 (stereo not given in full),2.66%
23,COc1ccc(C=C(C#N)C#N)c(CSc2ccccn2)c1,14.8%

row,Structure (SMILES),activation
1,O=C(O)COc1ccc(N2C(=O)C(=O)/C(=C(\O)c3ccccc3)C2c2ccc(Cl)cc2Cl)cc1 (stereo not given),1.15%
2,CC(/C=N\NC(=O)CSc1nc(C)cc(C)n1)=C\c1ccccc1,-12.7%
3,CN(Cc1nc(-c2ccc3c(c2)OCO3)no1)C1CCCc2ccccc21 (stereo not given),0.92%
4,Cc1ccc(NCC(=O)N/N=C\c2ccc(I)o2)cc1,-0.01%
5,c1cncc(Nc2nc(NC3CC3)c3ncn(C4CCCCC4)c3n2)c1,-7.65%
6,O=C(CCc1nnc(CCCCc2ccccc2)o1)N1CCC(N2CCSCC2)CC1,0.58%
7,CCCOC1(C(F)(F)F)NC(=O)N(c2ccc(C(C)C)cc2)C1=O (stereo not given),-7.99%
8,CSc1ncc(C(=O)NCCc2c[nH]c3ccccc23)c(C)n1,-0.1%
9,CCCCOc1ccccc1CNCC,0.16%
10,CCC(=O)Nc1cc(C(=O)O)ccc1C,0.03%
11,CN1CC(=O)N2CCN(C(=O)OCc3ccccc3)C[C@@H]2C1=O,1.78%
12,COc1ccc(OC)c(NC(=O)CN(c2cccc(C)c2C)S(C)(=O)=O)c1,-9.68%
13,Cc1ccc[n+](-c2ncnc(N)c2[N+](=O)[O-])c1,-3.57%
14,CCSc1nc2sccn2c(=O)c1C(=O)NC(Cc1ccccn1)C(F)(F)F (stereo not given),-3.52%
15,COCCN1C(=O)CC(CC(=O)NCc2nc3ccccc3[nH]2)(c2ccccc2C)C1=O (stereo not given),3.87%
16,COc1ccc(OC)c(NC(=O)CSc2nnc3[nH]c(=O)c(C)c(C)n23)c1,3.38%
17,COCCn1c(C)cc(C(=O)CSc2nnc(-c3ccccc3)o2)c1C,0.76%
18,CCCN1C(=O)c2ccc(C(=O)Nc3ccc(C(C)=O)cc3)cc2C1=O,0.52%
19,CCOc1ccc(N2C(=O)C3C4c5ccccc5C(C(C)O)(c5ccccc54)C3C2=O)cc1 (stereo not given),-4.77%
20,O=C(/C=C/Nc1ccccc1NS(=O)(=O)c1ccc([N+](=O)[O-])cc1)c1ccco1,-7.75%
21,O=C(Nc1ccc2[nH]ncc2c1)N1CCCNCC1,3.8%
